Bioassay records deposited in PubChem by The Scripps Research Institute Molecular Screening Center.
Rows were chosen to be rich in hits. Some 3.1% of all compounds tested hit in one or more screens of this group.
PAFAH2 inh = PAFAH2 enzyme inhibitors, primary screen, biochemical, fluorescence polarization, human. recombinant PAFAH2, FP-rhodamine activity probe. Platelet-activating factor acetylhydrolase 2, cytoplasmic (Homo sapiens), Q99487. inhibition, % at 3.39 µM. AID 492956, 2010. 340,000 tested, 0.99% active;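 active means inhibition above the mean over all tested compounds plus 3 SD, cut at about 30% in these data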;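 further: inhibitors block probe labeling of enzyme so polarization drops; 0% = enzyme with DMSO and 100% = wells lacking PAFAH2 protein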
PAFAH1B2 FP inh = PAFAH1B2 enzyme inhibitors, primary screen, biochemical, fluorescence polarization, human | inhibition, % at 3.39 µM | 340,000 tested, 1.2% active | Platelet-activating factor acetylhydrolase IB subunit alpha2 (Homo sapiens), P68402 | recombinant PAFAH1B2, FP-rhodamine activity probe;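 active means inhibition above the mean of all tested compounds plus 3 SD, cut at about 24% in these data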;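 further: 0% = enzyme with DMSO and 100% = wells lacking PAFAH1B2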
Target sequence (P68402 whole entry, looked up): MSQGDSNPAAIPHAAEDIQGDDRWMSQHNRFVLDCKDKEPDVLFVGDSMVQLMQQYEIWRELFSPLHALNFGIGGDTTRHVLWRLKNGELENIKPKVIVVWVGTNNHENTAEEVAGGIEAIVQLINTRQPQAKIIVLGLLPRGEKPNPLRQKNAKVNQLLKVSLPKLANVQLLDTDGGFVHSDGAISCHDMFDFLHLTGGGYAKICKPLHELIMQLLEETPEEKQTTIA
E coli Lon inh = inhibitors of E. coli Lon protease, primary screen, biochemical, fluorescence polarization; P0A9M0; purified E. coli Lon protease; inhibition, % at 7.94 µM; 360,000 tested, 0.42% active; AID 602123, 2011; in the data active means inhibition above about 13%, passing the limit was not always enough;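 further: 0% = enzyme with probe and DMSO and 100% = no enzyme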
Rin1 Abl inh = inhibitors of Rin1-Abl protein binding, primary screen, biochemical, TR-FRET; 360,000 tested, 0.4% active; Tyrosine-protein kinase ABL1 (Homo sapiens) + Ras and Rab interactor 1 (Homo sapiens), …; AID 588664, 2011; inhibition, % at 7.35 µM; in the data active means inhibition above about 5%, passing the limit was not always enough
PAFAH1B3 inh = PAFAH1B3 enzyme inhibitors, primary screen, biochemical, fluorescence polarization, human | AID 492972, 2010 | 340,000 tested, 0.28% active | inhibition, % at 3.39 µM | Platelet-activating factor acetylhydrolase IB subunit alpha1 (Homo sapiens), Q15102 | recombinant PAFAH1B3, FP-rhodamine probe;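 active means inhibition above the screen-wide average of all tested compounds plus 3 SD, cut at about 25% in these data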;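 further: 0% = enzyme with DMSO only and 100% = wells lacking PAFAH1B3 protein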
pPAFAH FP inh = pPAFAH enzyme inhibitors, primary screen, biochemical, fluorescence polarization, human; Platelet-activating factor acetylhydrolase (Homo sapiens), Q13093; recombinant pPAFAH, FP-rhodamine probe fluorescence polarization; inhibition, % at 3.39 µM; 330,000 tested, 1.5% active; AID 463082, 2010;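 active means inhibition above the mean inhibition across the screen plus 3 SD, cut at about 25% in these data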;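 further: inhibitors block binding of the rhodamine activity-based probe so polarization drops; 0% = enzyme with DMSO and 100% = wells lacking pPAFAH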
Target sequence (Q13093 whole entry, looked up): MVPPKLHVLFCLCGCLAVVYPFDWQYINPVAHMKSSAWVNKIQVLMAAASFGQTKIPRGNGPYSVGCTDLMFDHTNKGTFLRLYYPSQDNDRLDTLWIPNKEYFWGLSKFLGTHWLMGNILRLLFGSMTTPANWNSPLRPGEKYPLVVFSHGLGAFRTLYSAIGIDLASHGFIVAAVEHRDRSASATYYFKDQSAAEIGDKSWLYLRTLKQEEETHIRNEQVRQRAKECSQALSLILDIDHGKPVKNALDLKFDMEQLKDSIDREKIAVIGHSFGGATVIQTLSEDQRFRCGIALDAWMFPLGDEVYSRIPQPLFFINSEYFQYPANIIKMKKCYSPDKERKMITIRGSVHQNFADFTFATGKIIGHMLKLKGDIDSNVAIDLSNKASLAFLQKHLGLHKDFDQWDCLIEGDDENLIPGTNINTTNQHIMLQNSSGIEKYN
* = called active by the depositor; . = no result shown.

SMILES	PAFAH2 inh	PAFAH1B2 FP inh	E coli Lon inh	Rin1 Abl inh	PAFAH1B3 inh	pPAFAH FP inh
O=C(C1CCC(Cn2c(=S)[nH]c3ccccc3c2=O)CC1)N1CCN(c2ccccc2)CC1 (stereo unspecified)	-8.7	0.0	-6.4	3.2	5.4	0.3
CCOC(=O)Cc1cc(=O)n2[nH]cc(-c3cccc(Br)c3)c2n1	30.7*	12.6	7.0	-3.1	7.8	30.8*
C[C@@H]1CN([C@H](C)CO)C(=O)CCCn2nncc2CO[C@H]1CN(C)Cc1ccc2cccnc2c1	.	.	6.0	-0.6	.	.
Cc1nonc1C(=O)N/N=C/c1ccc([N+](=O)[O-])o1	2.3	4.2	-8.1	-0.6	0.3	7.9
CCOc1ccccc1N1CC(O)=C(c2nc3ccccc3s2)C1=N	14.2	1.2	-3.5	-5.3	0.1	33.1*
c1ccc(C(c2ccccc2)c2ccn[nH]2)cc1	3.2	27.1*	-3.3	2.0	2.3	1.8
Cc1sc2nc(SCC(=O)Nc3ccc(S(N)(=O)=O)cc3)[nH]c(=O)c2c1C	14.8	3.1	-3.3	0.4	6.9	11.7
O=C(CCCN1C(=O)/C(=C/c2ccccc2Cl)SC1=S)NNC(=O)c1ccccc1	3.7	0.4	-2.5	-3.5	-1.5	32.1*
CCOC(=O)C1=C(C)Nc2ccccc2N/C1=N\S(=O)(=O)c1cc(C(=O)O)ccc1Cl	10.2	0.8	1.9	0.7	8.2	5.9
CC(C)(C)[C@H]1COC(=O)CCCC/C=C\C[C@H](CC(=O)N(CCO)Cc2ccccc2)C(=O)N1	7.9	5.6	1.9	-1.3	7.2	-7.8
COc1ccc(NC(=O)CSc2nnc(Cc3cccn3C)n2-c2ccc(C)cc2)cc1OC	2.7	3.1	-6.4	3.0	3.6	32.3*
COc1ccc(Cl)cc1Nc1nc(-c2sc(NC(=O)C(C)(C)C)nc2C)cs1	2.6	2.4	-2.9	0.2	9.9	9.8
Nc1c(Cl)ncnc1N/N=C/c1ccc2ccccc2n1	2.0	6.5	14.2	6.4*	5.3	19.9
COc1ccc(OC)c(CN2C(=O)c3ccccc3C2c2nnnn2-c2c(C)cccc2C)c1 (stereo unspecified)	.	.	-0.2	.	.	.
Cc1cc(N2C3CCC2CC(O)(c2ccc(F)cc2)C3)nc(-c2ccccc2)n1 (stereo unspecified)	-0.4	-0.2	0.1	2.6	-3.3	-1.4
COc1cccc(CN(CC(=O)NCC2CCCO2)C(=O)CNS(=O)(=O)c2ccccc2)c1 (stereo unspecified)	2.0	3.3	4.8	3.6	-2.8	0.1
O=C(O)C1Nc2c(C(=O)N3CCOCC3)cccc2C2C=CCC12 (stereo unspecified)	22.7	6.5	6.2	6.8*	1.2	19.8
Cc1cc(C)c(C)c(OCCn2ccnc2)c1	1.7	-0.1	-3.8	-1.7	2.0	3.8
Cc1ccc(NC(=O)Cc2nc(CCl)cs2)cc1	22.6	5.1	1.4	0.6	-2.6	31.5*
Cc1cnc(CNC(=O)c2ccc3nc([C@@H]4O[C@H](CO)[C@H](O)[C@H](O)[C@H]4O)[nH]c3c2)cn1	.	.	-5.8	-2.6	.	.
O=C(NCc1ccccc1)C1(c2cccc(F)c2)CCCC1	9.7	26.2*	10.2	2.4	6.9	-4.5
COc1ccc(NS(=O)(=O)c2cccc(C(=O)NNC(=O)c3cccn3C)c2)cc1	0.8	4.5	-4.0	-2.1	6.4	34.2*
COc1ccc(CCC(=O)OCc2csc(CC(=O)Nc3ccccc3C)n2)cc1	7.2	2.7	-10.6	-2.0	-3.9	9.0
CCc1ccc(/C=C2/SC(=S)N(CCCC(=O)Nc3ccccc3C(=O)O)C2=O)cc1	43.6*	61.4*	-14.0	0.5	5.5	-2.1
Cc1ccc(S(=O)(=O)N2[C@@H](c3ccc(F)cc3)C(C(=O)O)=CC[C@H]2c2cccs2)cc1	0.2	29.7*	0.9	0.7	-8.2	5.5
SMILES	PAFAH2 inh	PAFAH1B2 FP inh	E coli Lon inh	Rin1 Abl inh	PAFAH1B3 inh	pPAFAH FP inh
COC(=O)c1[nH]c2cc(OC)ccc2c1NC(=O)CCN1CCCC(C)(C)C1	-5.7	3.0	-4.0	2.4	-3.7	4.7
O=[N+]([O-])c1ccc(C=Nc2ccc(Cl)c([N+](=O)[O-])c2)s1	60.1*	12.5	-0.3	-0.1	15.5	.
CC(C(=O)Nc1ccccc1-c1ccccc1)N1CCN(S(=O)(=O)c2ccccc2)CC1 (stereo unspecified)	-3.4	30.9*	0.7	2.2	10.8	-0.2
O=C1/C(=C/c2cccs2)CCC/C1=C\c1cccs1	-1.4	11.7	-45.9	2.2	8.2	29.1*
COc1ccc(-c2ccc3c(c2)c(Sc2ccccc2)c(-c2ccccc2)n3C)cn1	.	.	-2.2	.	.	.
CCCCNC1=CC(=O)C(=O)c2ccccc21	7.8	2.4	-7.2	-7.4	25.3	4.2
O=C1C(=O)N(CCS(=O)(=O)c2ccccc2)c2ccc(F)cc21	-0.3	0.9	-3.7	-2.4	6.5	6.6
COc1ccc(OC(F)(F)F)cc1CC1(C)C(=O)Nc2c(Cl)ccc(Cl)c21 (stereo unspecified)	.	.	-18.0	0.1	.	.
CC1Cc2ccccc2N1c1ncnc(N)c1[N+](=O)[O-] (stereo unspecified)	-6.1	5.9	-6.3	-4.6	4.7	-0.3
CCOc1ccc(N=C/C=C/c2ccccc2)c(O)c1	-0.4	-0.5	14.0	-1.4	2.4	32.2*
CC1=C(C(=O)OC2CCCCCCC2)C(c2ccc(O)cc2)NC(=O)N1 (stereo unspecified)	5.8	24.9*	-5.8	-1.8	6.2	0.6
O=C1NC(=NCc2ccccc2)S/C1=C/c1ccc(O)cc1	18.7	5.4	-25.9	-4.2	6.8	29.4*
O=C(NC1CCCCC1)c1ccc2ccccc2c1O	.	.	13.5	-9.1	.	.
COc1cc(/C=N/NS(=O)(=O)c2ccc(C(C)(C)C)cc2)cc([N+](=O)[O-])c1O	16.5	32.7*	0.5	-4.3	14.9	1.9
CN(C)N(C(=O)c1cc(-c2cccs2)nn1-c1ccccc1)C1CCS(=O)(=O)C1 (stereo unspecified)	10.0	9.6	-5.3	0.8	10.6	-1.8
CS/C(=N\S(=O)(=O)c1cccs1)Nc1cccc(Cl)c1C	-0.2	3.5	10.1	-0.3	4.7	2.4
O=C(c1ccccc1O)N1CCOCC1	5.8	1.9	-3.9	1.2	11.2	2.9
CC(C)(C)c1[nH]nc2c1C(C1C=CCCC1)C(C#N)=C(N)O2 (stereo unspecified)	6.9	26.9*	2.0	-1.5	-2.6	-3.0
O=C(O)/C(=C\c1ccc(Cl)c([N+](=O)[O-])c1)c1ccc(S(=O)(=O)N2CCCC2)s1	22.2	10.6	-6.2	3.1	10.4	19.5
CS(=O)(=O)N1CCC(Oc2ccccc2C(=O)N2CCC[C@H]2CO)CC1	0.2	5.3	-7.9	1.2	8.8	3.5
CC1(C(=O)NCc2ccc(F)cc2)Oc2ccccc2NC1=O (stereo unspecified)	-3.0	29.7*	0.1	-1.8	7.8	0.1
